An excerpt weighted towards active compounds, which were near 11% of everything screened.
VDR inh – Inhibitors of the vitamin D receptor (VDR): qHTS; VDR-SRC2-3 peptide fluorescence polarization, 2 h; Potency, µM, most hits filed as inhibitors; Vitamin D3 receptor (Homo sapiens), P11473; AID 504847, 2011; 400,000 compounds, 0.93% hits
Target sequence (P11473 whole entry, looked up): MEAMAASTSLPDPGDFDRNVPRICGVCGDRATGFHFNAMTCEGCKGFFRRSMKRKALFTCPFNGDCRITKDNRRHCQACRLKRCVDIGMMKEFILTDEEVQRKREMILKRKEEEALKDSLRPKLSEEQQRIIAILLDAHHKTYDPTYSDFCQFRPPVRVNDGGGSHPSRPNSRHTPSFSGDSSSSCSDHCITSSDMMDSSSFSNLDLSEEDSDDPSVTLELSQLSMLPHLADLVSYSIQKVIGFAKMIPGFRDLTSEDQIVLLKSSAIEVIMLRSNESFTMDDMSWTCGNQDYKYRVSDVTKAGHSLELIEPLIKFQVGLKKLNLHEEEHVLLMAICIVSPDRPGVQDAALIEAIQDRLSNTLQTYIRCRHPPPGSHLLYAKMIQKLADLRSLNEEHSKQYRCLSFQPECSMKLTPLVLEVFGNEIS
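The screen uses fluorescence polarization to detect compounds that interfere with recruitment of the SRC2-3 coactivator peptide to VDR; plates are read after 2 h at room temperature.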
JMJD2A Tudor inh – qHTS Assay for Inhibitors of JMJD2A-Tudor Domain; Lysine-specific demethylase 4A (Homo sapiens), O75164; AlphaScreen JMJD2A-Tudor / H3K4me3 peptide binding; Potency, µM (series often up to 114 µM), usual class: inhibitors; 390,000 compounds, 4.4% hits; also: nearly all actives have a fitted effect of over 50% in size
G9a inh – qHTS Assay for Inhibitors of Histone Lysine Methyltransferase G9a; G9a H3K9 monomethylation, AlphaScreen, 2 h; Histone-lysine N-methyltransferase EHMT2 (Homo sapiens), Q96KQ7; Potency, µM (highest dose often 102 µM), usual class: inhibitors; 350,000 compounds, 8.8% hits; also: nearly all actives have a fitted effect of over 75% in size
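Methyltransferase reactions run at room temperature for 2 h (20 nM enzyme, 500 nM biotin-H3K9 peptide, 20 uM SAM) after a 15 min compound preincubation; product detected by AlphaScreen beads and anti-H3K9me1 antibody.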
PLK1 PBD inh – qHTS for Inhibitors of PLK1-PDB (polo-like kinase 1 - polo-box domain): Primary Screen; Serine/threonine-protein kinase PLK1 (Homo sapiens), P53350; Plk1 PBD binding of FITC phosphopeptide, fluorescence polarization; Potency, µM, actives largely listed as inhibitors; 360,000 compounds, 2.8% hits; AID 720504, 2013; also: series mostly up to about 57 µM; nearly all actives have a fitted effect of over 65% in size
HP1b chromo inh – HTS for Inhibitors of HP1-beta Chromodomain Interactions with Methylated Histone Tails. Chromobox protein homolog 1 (Homo sapiens), P83916. AlphaScreen HP1-beta / biotin-H3K9me3 peptide binding. Potency, µM (top dose mostly 114 µM), actives largely listed as inhibitors. 390,000 compounds, 0.56% hits. AID 540317, 2011; also: nearly all actives have a fitted effect of over 70% in size
Target sequence (P83916 whole entry, looked up): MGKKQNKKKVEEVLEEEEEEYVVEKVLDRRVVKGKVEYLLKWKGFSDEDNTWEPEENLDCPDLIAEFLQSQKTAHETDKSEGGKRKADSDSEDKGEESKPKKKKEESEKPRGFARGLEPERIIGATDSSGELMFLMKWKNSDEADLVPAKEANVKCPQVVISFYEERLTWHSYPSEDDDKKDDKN
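HP1-beta protein (50 nM final) preincubated 30 min at room temperature with biotinylated H3(1-18)K9me3 peptide (50 nM) in PBS pH 7.4, 0.01% Tween-20, then compound added for 30 min. AlphaScreen streptavidin donor/nickel chelate acceptor beads (10 ug/mL final), 30 min dark, luminescence read.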
BAZ2B block – qHTS Assay for Inhibitors of BAZ2B. Bromodomain adjacent to zinc finger domain protein 2B (Homo sapiens), Q9UIF8. AlphaScreen BAZ2B-H3K14Ac peptide displacement. Potency, µM (titrated, usually from 114 µM), usual class: inhibitors. 360,000 compounds, 4.4% hits. AID 504333, 2011; also: nearly all actives have a fitted effect of over 60% in size
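In this displacement format the biotinylated H3(5-23) peptide acetylated at Lys14 serves as ligand at 50 nM, with BAZ2B at 50 nM in PBS pH 7.4 containing 0.01% Tween-20. Donor and acceptor beads are 10 ug/mL final.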
Hits are given with their value; ! = a repeat was not active; [ ] = remark or other dose. Calls follow the shape of the dose curve; as a rule, active = well fitted curve in the direction sought with a large enough effect; inconclusive = small, poorly fitted or top-dose-only effect, or another doubt; inactive = no such curve, though single readings can be large; an effect the other way counts as inactive or inconclusive.

C[C@H](NC(=O)c1[nH]cnc1C(=O)Nc1ccccc1F)c1ccccc1 was read as PLK1 PBD inh inactive.
`N#C[C@@H]1[C@@H]2C(=O)N(c3ccc4c(c3)OCCO4)C(=O)[C@@H]2C2c3ccccc3C=CN21` (some centres not stated) gave G9a inh 7.94µM and BAZ2B block inactive.
`CC(=O)Nc1ccc2c(c1)OCCOCCOc1cc(NC(C)=O)ccc1OCCO2` gave VDR inh inactive, JMJD2A Tudor inh inactive, G9a inh 50µM, PLK1 PBD inh inactive, HP1b chromo inh inactive and BAZ2B block inactive.
`COc1ccc(C(=O)N2CCOCC2c2cc(C(=O)NCc3ccccc3)no2)cc1` (configuration not stated) gave PLK1 PBD inh inactive.
CCc1ccccc1NC(=O)COC(=O)c1cccs1 was read as VDR inh inactive, JMJD2A Tudor inh inactive, G9a inh inactive, PLK1 PBD inh inactive, HP1b chromo inh inactive and BAZ2B block inactive.
For CCN(CC)C(=O)Cn1cc(S(=O)(=O)CC(=O)Nc2ccc(C(N)=O)cc2)c2ccccc21 the results were VDR inh inactive, JMJD2A Tudor inh inactive, G9a inh 45µM, PLK1 PBD inh inactive, HP1b chromo inh inactive and BAZ2B block inactive.
`Cc1nc(Nc2ccc(C(=O)O)cc2)nc(Nc2ccc(C(=O)O)cc2)c1[N+](=O)[O-]` gave VDR inh inactive, JMJD2A Tudor inh inactive, G9a inh 45µM, PLK1 PBD inh inactive, HP1b chromo inh inactive and BAZ2B block inactive.
For COc1ccc(-n2c(C(C)n3nc(C)c([N+](=O)[O-])c3C)n[nH]c2=S)cc1 (configuration not stated) the results were VDR inh inactive, JMJD2A Tudor inh 12.6µM, G9a inh 6.31µM, PLK1 PBD inh inactive, HP1b chromo inh inactive and BAZ2B block inactive.
`CCN(CC)c1ccc(NC(=O)C2COc3ccc(OC)cc3C2)c(C)c1` (configuration not stated) gave VDR inh inactive, JMJD2A Tudor inh inactive, G9a inh 7.9µM, HP1b chromo inh inactive and BAZ2B block inactive.
`Fc1ccc(Nc2ccnc(-c3ccoc3)n2)cc1` gave VDR inh 25.1µM and G9a inh inactive[0.501 µM].
`CCc1c(C(=O)NC(C)C2CCCO2)csc1C` (configuration not stated) gave VDR inh inactive, JMJD2A Tudor inh inactive, PLK1 PBD inh inactive, HP1b chromo inh inactive and BAZ2B block inactive.
For O=C(Nc1ccc([N+](=O)[O-])cc1)c1ccccc1 the results were VDR inh inactive, JMJD2A Tudor inh inactive, G9a inh inactive, PLK1 PBD inh inactive, HP1b chromo inh inactive and BAZ2B block inactive.
O=C(O)c1ccc2c(c1)S(=O)(=O)c1ccccc1C2=O was read as VDR inh inactive, JMJD2A Tudor inh inactive, G9a inh 45µM, PLK1 PBD inh inactive, HP1b chromo inh inactive and BAZ2B block inactive.
For Cc1ccc(NC(=O)c2cc3ccccc3oc2=N)cc1 the results were VDR inh inactive, JMJD2A Tudor inh inactive, G9a inh inactive, PLK1 PBD inh inactive, HP1b chromo inh inactive and BAZ2B block inactive.
O=C(NCc1cc(Cl)cc(Cl)c1)c1csc([C@@H]2O[C@H](CO)[C@H](O)[C@H](O)[C@H]2O)n1 was read as PLK1 PBD inh inactive.
COc1ccc(C(=O)N(Cc2cccs2)Cc2cccs2)c(O)c1 was read as JMJD2A Tudor inh inactive.
Screening Cc1nn(-c2ccc(C(=O)O)cc2)c(C)c1Cl returned VDR inh inactive, JMJD2A Tudor inh inactive, G9a inh inactive, PLK1 PBD inh inactive, HP1b chromo inh inactive and BAZ2B block inactive.
`COc1cccc(C(=O)NOCc2ccccc2)c1OC` gave VDR inh inactive, JMJD2A Tudor inh inactive, G9a inh inactive[12.7 µM], PLK1 PBD inh inactive, HP1b chromo inh inactive and BAZ2B block inactive.
Screening Cc1ccc(NNC(=O)c2c(C)noc2C)cc1Cl returned VDR inh inconclusive, JMJD2A Tudor inh inactive, G9a inh 7.08µM, PLK1 PBD inh inactive, HP1b chromo inh inactive and BAZ2B block inactive.
For CC(=O)OCON[N+]([O-])=NC(C)C the results were VDR inh inactive, JMJD2A Tudor inh inconclusive and HP1b chromo inh inactive.
O=C(CNC(=O)c1ccc(Cl)cc1)Nc1ccc(S(=O)(=O)Nc2ncccn2)cc1 was read as VDR inh inactive, JMJD2A Tudor inh inactive, G9a inh 22.4µM, PLK1 PBD inh inactive, HP1b chromo inh inactive and BAZ2B block inconclusive.
`COC(=O)CNC(=O)CN1C(=O)N(c2cccc(Cl)c2)C(N(O)C(=O)Nc2cccc(Cl)c2)C1(C)C` (configuration not stated) gave VDR inh inactive, JMJD2A Tudor inh inactive, G9a inh inconclusive, PLK1 PBD inh inactive, HP1b chromo inh inactive and BAZ2B block inactive.
`CS(=O)(=O)c1ccc(S(=O)(=O)N2CCC(CO)(CCCc3ccccc3)CC2)cc1` gave VDR inh inactive, JMJD2A Tudor inh inactive, G9a inh inactive, PLK1 PBD inh inactive, HP1b chromo inh inactive and BAZ2B block inactive.
Screening S=c1[nH]nc(-c2ccccn2)n1/N=C/c1ccccc1 returned VDR inh inactive, JMJD2A Tudor inh 2.82µM, G9a inh inconclusive, PLK1 PBD inh inactive, HP1b chromo inh inactive and BAZ2B block 11.2µM.
Screening C=CCn1c(-c2cccn(Cc3cccc(Cl)c3)c2=O)n[nH]c1=S returned VDR inh inactive, JMJD2A Tudor inh 20µM, G9a inh 11µM, PLK1 PBD inh inactive, HP1b chromo inh inactive and BAZ2B block inactive.
For CC(=O)C(=Nc1ccccc1Cl)NNc1ccc(Cl)cc1 the results were VDR inh 45µM, JMJD2A Tudor inh 32µM, G9a inh 7.9µM, PLK1 PBD inh inactive, HP1b chromo inh 50µM and BAZ2B block 28µM.
O=c1c(O)c(-c2ccc(O[C@@H]3O[C@H](CO)[C@@H](O)[C@H](O)[C@H]3O)c(O)c2)oc2cc(O)cc(O)c12 was read as VDR inh inactive.
